CYP2C9 inh = human CYP2C9 inhibition. CYP2C9 Supersomes, luciferin-H conversion, luminescence. inhibition, % at 5 µM. 20% of 96,000 active. P11712;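 active = blocking of liver enzyme CYP2C9 beyond about 50% at 5 µM, limit read from the data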
Target sequence (P11712 whole entry, looked up): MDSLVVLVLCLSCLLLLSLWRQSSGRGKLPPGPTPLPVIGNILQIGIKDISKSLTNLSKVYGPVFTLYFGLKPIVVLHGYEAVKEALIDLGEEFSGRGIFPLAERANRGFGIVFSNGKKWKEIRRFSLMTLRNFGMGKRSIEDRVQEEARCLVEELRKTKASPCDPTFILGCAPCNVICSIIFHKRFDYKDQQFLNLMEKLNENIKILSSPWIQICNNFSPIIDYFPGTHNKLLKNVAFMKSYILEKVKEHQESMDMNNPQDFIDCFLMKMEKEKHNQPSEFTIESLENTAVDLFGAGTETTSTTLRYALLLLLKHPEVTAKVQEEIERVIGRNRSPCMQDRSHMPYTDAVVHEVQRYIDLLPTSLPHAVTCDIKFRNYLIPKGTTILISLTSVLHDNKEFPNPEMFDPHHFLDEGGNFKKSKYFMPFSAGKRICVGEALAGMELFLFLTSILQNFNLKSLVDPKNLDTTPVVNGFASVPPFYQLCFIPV
CYP2C19 act = cytochrome P450 2C19 (human) activation; P33261; recombinant CYP2C19, luciferin-H EGE luminescence; active compounds read high; 0 = fully inhibited enzyme, 1 = untreated enzyme; activation factor at 5 µM; 96,000 tested, under 10 active; AID 1025;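 active = activation factor of at least 2 at 5 µM in the primary screen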;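 note: 0 = wells with 2.5 mM tranylcypromine and 1 = vehicle-only wells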
CYP2C19 inh = inhibitors of human CYP2C19 | CYP2C19 Supersomes, luciferin-H EGE luminescence, 30 min | P33261 | inhibition, % at 5 µM | 21% of 96,000 active;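 active = CYP2C19 inhibition above a set limit at 5 µM in the primary screen, cut at about 50% in these data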;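 note: plate controls were negative control wells for no effect and 2.5 mM tranylcypromine positive control for full effect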
CYP2C9 act = increases human cytochrome P450 2C9 activity | P11712 | recombinant CYP2C9, luciferin-H conversion, luminescence; active compounds read high; factor 1 = untreated enzyme, 0 = blocked | activation factor at 5 µM | 1.4% of 96,000 active;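 active = activation factor of 2 or more for CYP2C9 at a 5 µM dose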;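 note: 0 = sulfaphenazole-blocked wells and 1 = vehicle-only wells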
PostGolgi ctrl = yeast control strain growth, post-Golgi counter-screen; inhibition, % at 10 µM; efflux-deficient yeast background strain, growth absorbance A615, 16 h; AID 738; 5% of 98,000 active
PostGolgi yeast = growth inhibition of a yeast mutant, post-Golgi transport screen | post-Golgi transport phenotypic cell assay | AID 739 | 0.9% of 98,000 active | inhibition, % at 10 µM;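 note: yeast cells grown in 1536-well plates; yeast grown about 18 h at 30C before absorbance read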
Starred values were filed as active, the others as inactive. The list is not random: actives were taken first. Their share in the collection is about 32%. Cut-off read from the data, not from the text of the source, unless noted: active = inhibition above about 30%; inactive = the rest.

SMILES | CYP2C9 inh | CYP2C19 act | CYP2C19 inh | CYP2C9 act | PostGolgi ctrl | PostGolgi yeast
COc1cc2c(cc1NC(=O)COC(=O)Cn1cnc3ccccc31)oc1ccccc12 | 61* | 0.6 | 40 | 0.4 | 2 | 3
CCOC(=O)C1=C(Cc2ccc(C)cc2)C(=O)c2ccccc2C1=O | 61* | 0.3 | 74* | 0.4 | 3 | -7
OCC1CCCN(C(=S)NCCc2ccccc2)C1 (stereo not drawn) | 11 | 0.5 | 48 | 0.9 | -2 | 4
CCOC(=O)C1CCN(S(=O)(=O)c2ccc3[nH]c(=O)oc3c2)CC1 | -2 | 0.4 | 56* | 1 | 8 | -3
Cn1cccc1Cc1nnc(SCC(=O)NCC2CCCO2)n1CCc1ccccc1 (stereo not drawn) | -6 | 1.1 | -9 | 1.1 | 4 | 20
COCn1c(-c2ccc(OC)c(OC)c2)nc2ccccc21 | 5 | 0.8 | 18 | 0.9 | 18 | 5
CCc1[nH]nc2c1C(c1cccnc1)C(C#N)=C(N)O2 (stereo not drawn) | -6 | 1.1 | -6 | 1.1 | -4 | -5
Cc1ccc(Cl)cc1NC(=O)COC(=O)C1CCCC1 | 30 | 0 | 96* | 0.7 | 11 | 1
CC1CCCC(N2C(=O)NC(NC(=O)c3ccco3)(C(F)(F)F)C2=O)C1C (stereo not drawn) | 43 | 0.4 | 63* | 0.6 | 7 | 4
COC(=O)C1=NN(N=O)C2(CC(=O)N(c3cc(C)cc(C)c3)C2=O)C1 (stereo not drawn) | 11 | 0.9 | 6 | 0.9 | 10 | -1
C=CCSC1=C(C#N)C(c2ccc(C(C)C)cc2)CC(=O)N1 (stereo not drawn) | 82* | 0.3 | 74* | 0.2 | 38* | -2
O=C(CSc1nnc(-c2ccncc2)n1-c1ccccc1)N1CCN(c2ccc(Cl)cc2)CC1 | 27 | 0.8 | 15 | 0.7 | 5 | -16
N#CC1=C(N)c2ccccc2CC12CCCCC2 | 78* | 0.6 | 41 | 0.2 | 39* | 1
Cc1nc(NC(=O)CSc2nc3cccnc3n2Cc2ccccc2)sc1C | 59* | 0.4 | 63* | 0.4 | 2 | -7
O=C(NCc1ccccc1)c1cc(S(=O)(=O)N2CCOCC2)ccc1F | 9 | 0.9 | 14 | 0.9 | 1 | 1
COc1ccc(OC)c(C(=O)CSc2nc3ccccc3n2CC(=O)NC(C)(C)C)c1 | 87* | 0.7 | 26 | 0.1 | -2 | -5
Nc1nnc(CSCc2ccc(F)cc2)s1 | -1 | 0.5 | 48 | 1 | -3 | -15
CC(C)OC(=O)c1nn2c(C(F)(F)F)cc(-c3ccc(Br)o3)nc2c1Br | 30 | 1 | 5 | 0.7 | 3 | 4
O=C(NCc1cccs1)c1cc(C2CC2)on1 | 6 | 0.5 | 45 | 0.9 | 2 | -6
COc1ccc(N(CC(=O)Nc2ccc3c(c2)OCCO3)S(=O)(=O)c2cccnc2)cc1 | 48 | 0.8 | 25 | 0.5 | 6 | -3
CCc1ccccc1N(CC)C(=O)CCc1nc(-c2ccc(C)cc2)no1 | 55* | 0.7 | 27 | 0.5 | 23 | -7
O=C(Nc1ncc2c(n1)-c1ccccc1OC2)c1ccccc1Cl | 30 | 0.9 | 14 | 0.7 | 16 | 3
Cc1ccc(CSc2nc3ncccc3[nH]2)cc1 | 56* | 0.2 | 76* | 0.4 | 4 | -8
c1ccc(CCNc2ncnc3nc[nH]c23)cc1 | 13 | 0.6 | 38 | 0.9 | 8 | 1
CCC(C)NC(=O)CSC1=Nc2ccccc2C2=NC(CC(=O)NCc3ccc(F)cc3)C(=O)N12 (stereo not drawn) | 6 | 1.1 | -14 | 0.9 | -4 | -4
Nn1c(SCC(=O)NC2CCCCC2)nnc1-c1ccccc1 | -10 | 0.7 | 31 | 1.1 | -7 | 1
CCOC(=O)c1nnn(-c2nonc2N)c1CN(CC)CC | 2 | 0.6 | 36 | 1 | -2 | 9
O=C(Nc1cccc2nsnc12)C1CC(=O)N(c2ccccc2)C1 (stereo not drawn) | 74* | 0.2 | 82* | 0.3 | 7 | -10
Cn1nc(C(F)(F)F)c(C#N)c1N1CCN(c2cccc(C(F)(F)F)c2)CC1 | 17 | 0.9 | 15 | 0.8 | 0 | -4
Cc1cc(C)n(-c2ccc(C(=O)C(C#N)c3nc4ccccc4n3C)cc2)n1 (stereo not drawn) | -3 | 0.7 | 30 | 1 | 33* | 13

From PubChem BioAssay
